# Results from PubChem BioAssay (NCATS).
# “And” between values parts separate entries of the source, which are not always exact repeats. Equal values may be shown once. A number with no mark means an inactive call. Inconclusive results are not listed. Entries that show only a call come without a potency. The source made the active and inactive calls. Unless noted, calls come from the whole dose curve; as a rule, active = well fitted curve in the direction sought with a large enough effect; inconclusive = small, poorly fitted or top-dose-only effect, or another doubt; inactive = no such curve, though single readings can be large; an effect the other way counts as inactive or inconclusive.
# Key:
# [1] = Cell Viability - MRC5 (AID 434; calls by dose curve;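 note: potency is the fitted concentration of half-maximal effect; cells exposed to compound for 40 hours at 37 °C; potency reflects cytotoxicity seen as loss of intracellular ATP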); conditions: MRC5 lung fibroblast viability, qHTS
# In short: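 ATP luminescence read-out (CellTiter-Glo, 20 min RT) after 40 hr, 37 °C compound exposure of 1500 MRC5 cells/well. Data normalized to DMSO (basal) and 100 uM tamoxifen (100% inhibition); AC50 from standard Hill equation.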
# [2] = Cellular Toxicity (caspase-3) HepG2 (AID 654); conditions: HepG2 caspase-3 activation, luminescence; series mostly up to 92.2 µM;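 note: cells exposed to compound for 16 hours before reading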
# In short: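 Luminescent Caspase-Glo 3/7 readout after 16 hr compound exposure of human hepatocellular carcinoma HepG2 cells at 37 °C; qHTS concentration-response, normalized DMSO = 0%, 100 uM tamoxifen = 100%; AC50 by standard Hill equation.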
# [3] = Cellular Toxicity (caspase-3) HUV-EC-C (AID 656); conditions: HUV-EC-C cells, caspase-3 activation (apoptosis); series mostly up to 92.2 µM
# In short: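 HUV-EC-C cells (1000/well) in complete medium, compound-treated 16 h at 37 °C; caspase-3/7 activity read by Caspase-Glo 3/7 luminescence. Normalized to DMSO (basal) and 100 uM tamoxifen (100%); AC50 from Hill-equation concentration-response fits.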
# [4] = Cellular Toxicity (caspase-3) SHSY5Y (AID 657); conditions: SH-SY5Y caspase-3 activation; series mostly up to 91.7 µM
# In short: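 SH-SY5Y human neuroblastoma cells, 1500/well, exposed to compound for 16 hours at 37 °C in complete medium. Caspase-3/7 activity read by Caspase-Glo luminescence after 1 hr at room temperature, normalized to DMSO and 10 uM staurosporine; AC50 from Hill fit.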
# [5] = Cellular Toxicity (caspase-3) BJ (AID 658); conditions: BJ fibroblasts, luminescence; Potency: caspase-3 activation; series mostly up to 91.7 µM
# In short: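 qHTS, BJ fibroblasts, 1000 cells/well; 5 hr preincubation, 16 hr compound, 37 °C; Caspase-Glo 3/7 reagent, 1 hr RT; luminescence. DMSO = 0%, 10 uM staurosporine = 100%. Hill-equation AC50.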
# [6] = Cellular Toxicity (caspase-3) MRC-5 (AID 659); conditions: MRC-5 cells, luminescence, normalized: DMSO 0%, 10 µM staurosporine 100%; series mostly up to 91.7 µM
# In short: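 MRC-5 fibroblasts, 1500/well; 16 h cpd, 37 °C; Caspase-Glo 3/7, 1 h RT; lumi read. Norm: DMSO = 0%, 10 uM staurosporine = 100%. Hill-fit AC50 from qHTS conc-response.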
# [7] = Cellular Toxicity (caspase-3) Mesangial (AID 660); conditions: mesangial cells, normalized: DMSO 0%, 100 µM tamoxifen 100%; series mostly up to 91.7 µM;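 note: cells exposed to compound for 16 h before the caspase read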
# In short: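 Luminescent Caspase-Glo 3/7 readout (aminoluciferin substrate cleavage, 20 min RT) after 16 h compound exposure at 37 °C of normal human mesangial cells. Signal increase normalized between DMSO basal and 100 uM tamoxifen; Hill-equation AC50.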
# [8] = Cellular Toxicity (caspase-3) SK-N-SH (AID 661); conditions: SK-N-SH caspase-3 activation, qHTS, DMSO as zero, staurosporine as full; series mostly up to 91.7 µM
# In short: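 Luminescent Caspase-Glo 3/7 read-out after 16 hr compound exposure of SK-N-SH neuroblastoma cells at 37 °C. Signal increase normalized to DMSO (basal) and 10 uM staurosporine (100%); AC50 from Hill equation fits of qHTS concentration-response data.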
# [9] = Cellular Toxicity (caspase-3) H-4-II-E (AID 663); conditions: H-4-II-E rat hepatoma; Potency: caspase-3 activation; series mostly up to 92.2 µM;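 note: cells exposed to compound for 16 hr before readout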
# In short: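 H-4-II-E rat hepatoma, 1500 cells/well, 5 hr settle at 37 °C; compound 16 hr, 37 °C, complete medium; Caspase-Glo 3/7, 20 min RT; luminescence. DMSO = 0%, 100 uM tamoxifen = 100%; Hill-equation AC50.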
# [10] = Cellular Toxicity (caspase-3) Hek293 (AID 664); conditions: HEK293 caspase-3 activation, DMSO = 0%, 100 µM tamoxifen = 100%; at 92.2 µM (top of the series);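 note: cells exposed to compound for 16 h at 37 °C before readout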
# In short: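 Luminescent Caspase-Glo 3/7 readout (aminoluciferin release) in HEK293 cells after 16 h compound treatment, 37 °C. Normalization: DMSO = basal, 100 uM tamoxifen = 100% stimulation. Concentration-response fitted with standard Hill equation for AC50.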
# [11] = Cellular Toxicity (caspase-3) N2a (AID 665); conditions: N2a cells, luminescence, normalized: DMSO 0%, 10 µM staurosporine 100%; series mostly up to 92.2 µM;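 note: compound exposure lasted 16 h at 37 °C before readout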
# In short: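 Luminescent Caspase-Glo 3/7 readout in N2a mouse neuroblastoma cells after 16 h compound exposure at 37 °C. Signal scaled to DMSO (basal) and 10 uM staurosporine (100%). Concentration-response fitted with Hill equation for AC50.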
# [12] = Cellular Toxicity (caspase-3) Renal Proximal Tubule (AID 667); conditions: renal proximal tubule cells, primary cells freshly taken from rat; Potency: caspase-3 activation; series mostly up to 91.7 µM;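 note: cells exposed to compound for 16 hours at 37 °C before detection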
# In short: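 Freshly isolated primary rat kidney proximal tubule cells, 1000/well, treated 16 hr at 37 °C, then Caspase-Glo 3/7 luminescence after 1 hr. Normalized to DMSO and 10 uM staurosporine; AC50 from Hill fit.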
# [13] = MultiTox-Fluor Cytotoxicity Assay - LYMP1-001 - Dead Cells (AID 946); conditions: LYMP1-001 lymphoblastoid cells, dead-cell protease fluorescence; series mostly up to 92.2 µM; note: potency is the fitted concentration of half-maximal effect
# In short: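 Cytotoxicity as increased dead-cell protease fluorescence (bis-AAF-R110, 485/520 nm), read 60 min after MultiTox-Fluor reagent. Human lymphoblastoid line exposed 16 h; Hill-fitted AC50, with DMSO as 0% and 15 uM tetraoctylammonium bromide as 100%.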
# [14] = MultiTox-Fluor Cytotoxicity Assay - LYMP1-003 - Live Cells (AID 962); conditions: LYMP1-003 lymphoblastoid cells, MultiTox-Fluor live-cell protease fluorescence; series mostly up to 92.2 µM; note: potency is the fitted concentration of half-maximal effect
# In short: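 Readout: live-cell fluorescence (Ex/Em=405/510) from GF-AFC cleavage after 60 min MultiTox-Fluor reagent at room temperature. Lymphoblastoid LYMP1-003 cells, 16 hr compound treatment, 37 C. Concentration-response fitted to standard Hill equation for AC50.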
# [15] = Cell Viability - LYMP1-003 - Assay at 24 hr (AID 963); conditions: LYMP1-003 lymphoblastoid cell viability; series mostly up to 92.2 µM
# In short: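 CellTiter-Glo luminescence (intracellular ATP) read after 24 hr, 37 C compound exposure of 2500 LYMP1-003 human lymphoblastoid cells/well in complete medium; qHTS concentration series; AC50 via standard Hill equation.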
# [16] = qHTS Assay for Identification of Small Molecule Inducers of Hypoxia Response (AID 2120; active = well fitted curve in the direction sought with a large enough effect in the signal ratio, with a control signal flat, not every such curve was filed as active; the % refers to the signal ratio); conditions: hypoxia response reporter cells, beta-lactamase ratio readout; series mostly up to 104 µM
# In short: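 Read-out: CCF4 FRET emission ratio 460nm/530nm (excitation 405nm), converted to %Activity, with AC50 fitted across a compound titration. ME-180 cells carried an HRE-driven beta-lactamase reporter; compound exposure 17 h, 37 degrees C.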
# [17] = molecular target: Peroxisome proliferator-activated receptor alpha (Homo sapiens) (UniProt Q07869); assay: qHTS assay for small molecule agonists of the peroxisome proliferator-activated receptor alpha (PPARalpha) signaling pathway (AID 651778); conditions: PathHunter PPARalpha complementation, chemiluminescence, 6 h; max response: hits give high values; note: potency is the fitted concentration of half-maximal effect
# Sequence of Peroxisome proliferator-activated receptor alpha (Homo sapiens) (Q07869 whole entry, looked up, the tested form may be a part): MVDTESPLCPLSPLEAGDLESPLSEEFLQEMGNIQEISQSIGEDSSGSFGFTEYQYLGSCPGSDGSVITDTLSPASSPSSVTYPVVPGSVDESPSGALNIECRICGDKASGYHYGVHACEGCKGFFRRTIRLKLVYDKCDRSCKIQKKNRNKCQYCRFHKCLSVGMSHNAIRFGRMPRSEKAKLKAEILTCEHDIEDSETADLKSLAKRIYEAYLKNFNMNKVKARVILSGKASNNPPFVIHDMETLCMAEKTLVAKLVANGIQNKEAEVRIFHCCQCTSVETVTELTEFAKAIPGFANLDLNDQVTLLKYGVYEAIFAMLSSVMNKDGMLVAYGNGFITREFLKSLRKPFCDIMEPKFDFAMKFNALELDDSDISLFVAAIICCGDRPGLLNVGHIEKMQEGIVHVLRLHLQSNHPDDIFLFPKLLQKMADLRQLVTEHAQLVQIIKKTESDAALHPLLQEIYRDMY
# In short: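 Enzyme-fragment complementation assay in which ligand-bound PPARalpha translocates and forms an active enzyme that generates chemiluminescence. Cells were plated overnight, exposed to compound for 6 hr at 37 C, and then given detection reagent for 60 min at room temperature.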
# [18] = qHTS assay for small molecule agonists of the antioxidant response element (ARE) signaling pathway measured by Nrf2-dependant transcriptional activity - cell viability counter screen (AID 720653; active = well fitted curve in the direction sought with a large enough effect in the repeat runs; an effect the other way counts as inactive or inconclusive); conditions: ARE-bla HepG2 viability, CellTiter-Glo ATP luminescence, 16 h; max response: hits give low values
# In short: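 ARE-bla HepG2 cells treated with compounds for 16 h at 37C; this counter screen measures viability as intracellular ATP by CellTiter-Glo luminescence after 30 min at room temperature.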
# [19] = qHTS assay for cell viability of HEK293 cells (AID 743288); conditions: ATP luminescence (CellTiter-Glo), 18 h; max response: hits give low values; note: nearly all actives have a fitted effect of over 50% in size
# In short: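 Steps: plate 2,000 parental HEK293 cells per well; incubate ≥5 h, 37 C; add compounds in DMSO; incubate 18 h, 37 C; add CellTiter-Glo; wait 30 min at room temperature; read luminescence.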
# [20] = qHTS assay for cell viability of the p53RE-bla HCT-116 cell line (AID 743292); conditions: p53RE-bla HCT-116 viability, ATP luminescence, 16 h; series mostly up to 95 µM; note: nearly all actives have a fitted effect of over 55% in size
# In short: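 Luminescent ATP quantitation (CellTiter-Glo) served as the viability read-out; reagent was added after 16 h compound exposure at 37 C and read after 30 min at room temperature. Cells: p53RE-bla HCT-116, 4,000 per well.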
structure (smiles),measurement,setting,value
CC(=O)OC(C(=O)c1ccccc1)c1ccccc1 (configuration not stated),Potency,[1],> 92 µM
same,Potency,[2],inactive
same,Potency,[3],inactive
same,Potency,[4],inactive
same,Potency,[5],inactive
same,outcome,[6],inactive
same,outcome,[7],inactive
same,outcome,[8],inactive
same,Potency,[9],inactive
same,caspase-3 activation,[10],-0.138%
same,outcome,[11],inactive
same,Potency,[12],inactive
same,Potency,[13],inactive
same,Potency,[14],inactive
same,Potency,[15],inactive
same,Potency,[16],inactive
same,max response,[17],-5.41%
same,max response,[18],-8.03%
same,max response,[19],-11.3%
same,Potency,[20],inactive
O=C1c2ccccc2C(=O)C1(O)O,Potency,[1],44.8 µM (active)
same,Potency,[2],inactive
same,Potency,[3],inactive
same,Potency,[4],inactive
same,Potency,[5],inactive
same,outcome,[6],inactive
same,outcome,[7],inactive
same,outcome,[8],inactive
same,Potency,[9],inactive
same,caspase-3 activation,[10],0.893%
same,outcome,[11],inactive
same,Potency,[12],inactive
same,Potency,[13],inactive
same,Potency,[14],inactive
same,Potency,[15],inactive
same,Potency,[16],inactive
same,max response,[17],0.0449%
same,max response,[18],-29.9%
same,max response,[19],-12.1%
same,Potency,[20],inactive
CCCCCCCCOc1ccc(C(=O)O)cc1,Potency,[1],> 92 µM
same,Potency,[2],inactive
same,Potency,[3],inactive
same,Potency,[4],inactive
same,Potency,[5],inactive
same,outcome,[6],inactive
same,outcome,[7],inactive
same,outcome,[8],inactive
same,Potency,[9],inactive
same,caspase-3 activation,[10],-2.79%
same,outcome,[11],inactive
same,Potency,[12],inactive
same,Potency,[13],inactive
same,Potency,[14],inactive
same,Potency,[15],inactive
same,Potency,[16],inactive
same,Potency,[17],7.08 µM (active)
same,max response,[18],-6.08%
same,max response,[19],8.21%
same,Potency,[20],inactive
O=C(OCC1CO1)C1CCCCC1C(=O)OCC1CO1 (configuration not stated),Potency,[1],> 92 µM
same,Potency,[2],inactive
same,Potency,[3],inactive
same,Potency,[4],inactive
same,Potency,[5],inactive
same,outcome,[6],inactive
same,outcome,[7],inactive
same,outcome,[8],inactive
same,Potency,[9],inactive
same,caspase-3 activation,[10],4.8%
same,outcome,[11],inactive
same,Potency,[12],inactive
same,Potency,[13],inactive
same,Potency,[14],inactive
same,Potency,[15],inactive
same,Potency,[16],inactive
same,max response,[17],11.4%
same,max response,[18],4.68%
same,max response,[19],-26.2%
same,Potency,[20],inactive
c1ccc(SCCSc2ccccc2)cc1,Potency,[1],> 92 µM
same,Potency,[2],inactive
same,Potency,[3],inactive
same,Potency,[4],inactive
same,Potency,[5],inactive
same,outcome,[6],inactive
same,outcome,[7],inactive
same,outcome,[8],inactive
same,Potency,[9],inactive
same,caspase-3 activation,[10],0.456%
same,outcome,[11],inactive
same,Potency,[12],inactive
same,Potency,[13],inactive
same,Potency,[14],inactive
same,Potency,[15],inactive
same,Potency,[16],inactive
same,max response,[17],2.97%
same,max response,[18],1.28%
same,max response,[19],3.66%
same,Potency,[20],inactive
CN(C)c1ccc(C(=N)c2ccc(N(C)C)cc2)cc1,Potency,[2],inactive
same,Potency,[3],inactive
same,Potency,[5],inactive
same,outcome,[6],inactive
same,outcome,[7],inactive
same,caspase-3 activation,[10],7.49%
same,outcome,[11],inactive
same,Potency,[12],inactive
same,Potency,[13],39.8 µM (active)
same,Potency,[15],inactive
same,Potency,[16],inactive
same,max response,[17],-0.198%
same,max response,[18],-25.3%
same,Potency,[20],inactive
Nc1ccc(N)c(Cl)c1,Potency,[1],> 92 µM
same,Potency,[2],inactive
same,Potency,[3],inactive
same,Potency,[4],inactive
same,Potency,[5],inactive
same,outcome,[6],inactive
same,outcome,[7],inactive
same,outcome,[8],inactive
same,Potency,[9],inactive
same,caspase-3 activation,[10],4.53%
same,outcome,[11],inactive
same,Potency,[12],inactive
same,Potency,[13],inactive
same,Potency,[16],inactive
same,max response,[17],0.817%
same,max response,[18],24%
same,max response,[19],-4.85%
same,Potency,[20],inactive
Brc1cc(Br)c(Oc2cc(Br)c(Br)cc2Br)cc1Br,Potency,[1],> 92 µM
same,Potency,[2],inactive
same,Potency,[3],inactive
same,Potency,[4],inactive
same,Potency,[5],inactive
same,outcome,[6],inactive
same,outcome,[7],inactive
same,outcome,[8],inactive
same,Potency,[9],inactive
same,caspase-3 activation,[10],0.345%
same,outcome,[11],inactive
same,Potency,[12],inactive
same,Potency,[13],inactive
same,Potency,[14],inactive
same,Potency,[15],inactive
same,Potency,[16],inactive
same,max response,[17],-1.94%
same,max response,[18],-7.08%
same,max response,[19],-23.2%
same,Potency,[20],inactive
C=CC(=O)OCCCCCCOC(=O)C=C,Potency,[1],> 92 µM
same,Potency,[2],inactive
same,Potency,[3],inactive
same,Potency,[4],inactive
same,Potency,[5],inactive
same,outcome,[6],inactive
same,outcome,[7],inactive
same,outcome,[11],inactive
same,Potency,[12],inactive
same,Potency,[14],50.1 µM (active)
same,Potency,[16],inactive
same,max response,[17],0.65% and -0.822%
same,max response,[18],-16.8% and -7.99%
same,max response,[19],-28.7% and -17.5%
same,Potency,[20],inactive
